Experimental data as given in PubChem BioAssay AID1159580 (chemical genetic matrix, 2015).
Out of some 5,500 compounds screened, about 2,000 (36%) were called active. Inconclusive results (about 18%) are left out. Cut-off read from the data, not from the text of the source: active = normalized growth mostly below about 0.91 (no sharp cut-off); inconclusive = no clear call, values can overlap the other calls; inactive = mostly above about 0.92. The list shows a part of the results.

Test: chemical genetic growth profiling, strain panel (AID 1159580);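 note: tested at 20 µM; growth read once vehicle control cultures reached saturation at 30 °C; 1 = growth at the plate median or of vehicle wells; lower values mean less growth of the strain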
Conditions: S. cerevisiae deletion strains, growth OD
[1] = locus YDL101C, strain DUN1, stronger effect = lower value
[2] = locus YHR030C, strain SLT2, stronger effect = lower value
[3] = locus YAL013W, strain DEP1, stronger effect = lower value
[4] = locus YBR229C, strain ROT2, stronger effect = lower value
[5] = locus YCL061C, strain MRC1, stronger effect = lower value
[6] = locus YDR150W, strain NUM1, stronger effect = lower value
[7] = locus YEL061C, strain CIN8, stronger effect = lower value
[8] = locus YGR078C, strain PAC10, stronger effect = lower value
[9] = locus YHR087W, strain rtc3, stronger effect = lower value
[10] = locus YJR043C, strain POL32, stronger effect = lower value
[11] = locus YJR075W, strain HOC1, stronger effect = lower value
[12] = locus YLR039C, strain RIC1, stronger effect = lower value
[13] = locus YLR058C, strain SHM2 (second series), stronger effect = lower value
[14] = locus YLR085C, strain ARP6, stronger effect = lower value
[15] = locus YLR262C, strain YPT6, stronger effect = lower value
[16] = locus YML094W, strain GIM5, stronger effect = lower value
[17] = locus YMR219W, strain ESC1, stronger effect = lower value
[18] = locus YMR263W, strain SAP30, stronger effect = lower value
[19] = locus YMR307W, strain GAS1, stronger effect = lower value
[20] = locus YNL153C, strain GIM3, stronger effect = lower value
[21] = locus YNL298W, strain CLA4 (second series), stronger effect = lower value
[22] = locus YNL322C, strain KRE1, stronger effect = lower value
[23] = locus YNR030W, strain Alg12, stronger effect = lower value
[24] = locus YPL055C, strain LGE1, stronger effect = lower value
[25] = locus YPL241C, strain CIN2, stronger effect = lower value
[26] = locus YPR135W, strain CTF4, stronger effect = lower value

Measured: normalized growth

Cc1c2c(=O)[nH]ncc2c(-c2ccccc2)n1-c1ccc([N+](=O)[O-])cc1
active: [2] 0.812
inactive: locus YAR019C, strain CDC15, stronger effect = lower value 0.99 | locus YBL105C, strain PKC1, stronger effect = lower value 0.999 | locus YBR135W, strain CKS1, stronger effect = lower value 0.998 | locus YBR136W, strain MEC1, stronger effect = lower value 0.993 | locus YBR160W, strain CDC28, stronger effect = lower value 0.99 | locus YDL017W, strain CDC7, stronger effect = lower value 0.999 | locus YDL028C, strain MPS1, stronger effect = lower value 0.987 | [1] 0.991 | locus YDL108W, strain KIN28, stronger effect = lower value 0.989 | locus YDL132W, strain cdc53, stronger effect = lower value 0.991 | locus YDL214C, strain PRR2, stronger effect = lower value 0.953 | locus YDR052C, strain DBF4, stronger effect = lower value 1 | locus YDR054C, strain cdc34, stronger effect = lower value 1 | locus YDR226W, strain ADK1, stronger effect = lower value 0.991 | locus YDR477W, strain SNF1, stronger effect = lower value 0.925 | locus YER123W, strain YCK3, stronger effect = lower value 0.958 | locus YER133W, strain GLC7, stronger effect = lower value 0.946 | locus YFL009W, strain cdc4, stronger effect = lower value 0.975 | locus YFL029C, strain CAK1, stronger effect = lower value 0.977 | locus YFR003C, strain YPI1, stronger effect = lower value 0.99 | locus YFR019W, strain FAB1, stronger effect = lower value 0.95 | locus YFR028C, strain CDC14, stronger effect = lower value 0.978 | locus YGR040W, strain KSS1, stronger effect = lower value 0.939 | locus YGR052W, strain FMP48, stronger effect = lower value 1.01 | locus YGR092W, strain DBF2, stronger effect = lower value 1 | locus YHR079C, strain IRE1, stronger effect = lower value 0.994 | locus YHR082C, strain KSP1, stronger effect = lower value 1.01 | locus YHR205W, strain SCH9, stronger effect = lower value 0.937 | locus YIL147C, strain SLN1, stronger effect = lower value 0.993 | locus YJL095W, strain BCK1, stronger effect = lower value 0.903 | locus YJL128C, strain PBS2, stronger effect = lower value 0.988 | locus YJL157C, strain FAR1, stronger effect = lower value 0.971 | locus YJR016C, strain ILV3, stronger effect = lower value 0.986 | locus YJR066W, strain TOR1 (second series), stronger effect = lower value 0.928 | locus YJR066W, strain TOR1, stronger effect = lower value 0.954 | locus YKL048C, strain ELM1, stronger effect = lower value 0.94 | locus YKL067W, strain YNK1, stronger effect = lower value 0.935 | locus YKL101W, strain HSL1, stronger effect = lower value 0.968 | locus YKL193C, strain SDS22, stronger effect = lower value 0.996 | locus YKL203C, strain TOR2, stronger effect = lower value 1.03 | locus YLR113W, strain HOG1, stronger effect = lower value 0.871 | locus YLR133W, strain CKI1, stronger effect = lower value 0.975 | locus YLR403W, strain SFP1, stronger effect = lower value 0.963 | locus YML070W, strain DAK1, stronger effect = lower value 0.93 | locus YMR001C, strain CDC5, stronger effect = lower value 0.989 | locus YMR205C, strain PFK2 (second series), stronger effect = lower value 0.956 | locus YMR277W, strain FCP1, stronger effect = lower value 0.979 | locus YNL006W, strain LST8, stronger effect = lower value 0.983 | locus YNL020C, strain ARK1, stronger effect = lower value 0.975 | locus YNL161W, strain CBK1, stronger effect = lower value 0.998 | locus YNL183C, strain NPR1, stronger effect = lower value 1.03 | locus YNL207W, strain RIO2, stronger effect = lower value 1 | locus YNL222W, strain SSU72, stronger effect = lower value 0.98 | locus YNL307C, strain MCK1 (second series), stronger effect = lower value 0.949 | locus YOL078W, strain AVO1, stronger effect = lower value 0.995 | locus YOL136C, strain PFK27, stronger effect = lower value 0.938 | locus YOR061W, strain CKA2, stronger effect = lower value 0.955 | locus YOR119C, strain RIO1, stronger effect = lower value 0.975 | locus YOR231W, strain MKK1, stronger effect = lower value 0.936 | locus YOR329C, strain SCD5, stronger effect = lower value 0.993 | locus YPL031C, strain PHO85, stronger effect = lower value 0.941 | locus YPL153C, strain RAD53, stronger effect = lower value 0.939 | locus YPL204W, strain HRR25, stronger effect = lower value 0.933 | locus YPL209C, strain IPL1, stronger effect = lower value 1 | locus YPL256C, strain CLN2, stronger effect = lower value 0.931 | locus YPR025C, strain CCL1, stronger effect = lower value 0.988 | locus YPR106W, strain ISR1, stronger effect = lower value 1.01 | locus YPR111W, strain DBF20, stronger effect = lower value 1 | strain NNK1, stronger effect = lower value 1.01 | strain TSCII, stronger effect = lower value 0.987

Cc1[nH]ncc1-c1ccccc1
inactive: [3] 1 | [4] 0.978 | [5] 0.973 | [1] 0.979 | [6] 1.01 | [7] 0.986 | [8] 0.998 | locus YGR229C, strain SMI1, stronger effect = lower value 0.999 | [2] 0.981 | [9] 1.02 | locus YJL187C, strain SWE1, stronger effect = lower value 0.983 | [10] 0.984 | [11] 1.02 | [12] 0.873 | [13] 0.986 | [14] 0.994 | [15] 0.896 | [16] 0.974 | [17] 0.995 | [18] 0.967 | [19] 0.933 | locus YNL128W, strain TEP1, stronger effect = lower value 0.993 | [20] 0.961 | [21] 0.98 | [22] 1.01 | [23] 0.991 | [24] 1.07 | [25] 0.986 | [26] 0.921

COc1ccc(NS(=O)(=O)c2c(C)noc2C)cc1
inactive: [3] 1.03 | [4] 1.02 | [5] 1 | [1] 1.02 | [6] 0.995 | [7] 1.03 | [8] 1.04 | [2] 1.06 | [9] 1.02 | [10] 0.995 | [11] 1.02 | locus YKL190W, strain CNB1, stronger effect = lower value 1 | [12] 1.02 | [13] 1 | [14] 1.02 | [15] 1.01 | [16] 1.07 | [17] 0.996 | [18] 0.993 | [19] 0.941 | [20] 1.02 | [21] 1.02 | [22] 1.01 | [23] 1.04 | locus YOL006C, strain TOP1, stronger effect = lower value 1.03 | [24] 1.06 | [25] 0.911 | [26] 1.02
